An excerpt weighted towards active compounds, which were near 14% of everything screened.
Pf growth 48h – P. falciparum growth inhibition at 48 hours (one generation); P. falciparum luciferase growth in erythrocytes, 48 h; Potency, µM (doses to about 28.7 µM), for the others: at the top dose activity change, negative = inhibition, most hits filed as inhibitors; 5.9% of 310,000 active; further: potency means the concentration at half of the fitted maximal effect
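First compound was added to culture medium, then infected red cells at 0.1% parasitemia and 2% hematocrit (final). After incubation at 37 C under 5% CO2, luciferase detection reagent was dispensed and light output recorded.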
Pf growth 96h – P. falciparum growth inhibition at 96 hour, primary screen for plastid delayed-death inhibitors | P. falciparum luciferase reporter growth, 96 h | Potency, µM (top dose mostly 28.7 µM), for inactives: at the top dose activity change, negative = inhibition, hits mostly inhibitors | 6.9% of 320,000 active; further: potency means the concentration at half of the fitted maximal effect
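96 h incubation, 37 C, 5% CO2, of luciferase-reporter P. falciparum-infected RBCs (2% hematocrit, 0.05% parasitemia final) with test compounds; endpoint luminescence.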
Marburg entry inh – blocks Marburg virus binding to or entry into cells. Potency, µM (top dose mostly 37.8 µM), for inactives: at the top dose activity change, negative = inhibition, usual class: inhibitors. 1.8% of 300,000 active. AID 540276. Marburg virus pseudotyped entry inhibition, cell reporter; calls by dose curve; tested in HEK293 cells; further: potency means the concentration at half of the fitted maximal effect
Lassa entry inh – inhibitors of Lassa virus binding or cell entry; Lassa virus pseudotype entry inhibition, cell reporter; Potency, µM (top dose mostly 37.9 µM), for inactives: top-dose activity change, negative = inhibition, actives largely listed as inhibitors; 1.2% of 300,000 active; calls by dose curve; tested in HEK293 cells; further: potency means the concentration at half of the fitted maximal effect; nearly all actives have a fitted effect of over 50% in size
HCMV inh – blocks human cytomegalovirus replication; HFF cells, HCMV-luciferase reporter, 72 h; stronger effect = lower value; 4.5% of 410,000 active; AID 1259415; activity change, negative = inhibition, % at 57.5 µM; in the data active means activity change below about -60%; inconclusive means no clear call, values can overlap the other calls; inactive means above about -39%
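After 16 h attachment at 37C, HFF cells received test compound and HCMV-luciferase (1 PFU/cell); reporter luminescence read 72 h later, data normalized against buffer-only and known inhibitor Salinomycin.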
HCV inhibitor – HCV inhibition; Potency, µM (highest dose often 41.8 µM), for inactives: at the top dose activity change, negative = inhibition, usual class: inhibitors; Huh7.5.1 HCVcc-Cre infection, luciferase reporter, 44 h; 3.4% of 340,000 active; further: potency means the concentration at half of the fitted maximal effect
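Cells (1,000/well) were plated 4 h before compound, then infected with HCVcc-Cre virus (~0.5 moi). After 44 h further culture, infection was read as luciferase luminescence following a 15 min substrate incubation at room temperature.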
Active calls of the source: *; ? = inconclusive; nt = no result given; ! = not active in a repeat; [ ] = remark or other dose. Unless noted, the call rests on the fitted dose curve; in most records, active means well fitted inhibition curve with a large enough effect; inconclusive means small, poorly fitted or top-dose-only effect, or another doubt; inactive means no such curve, though single readings can be large or run the other way. On the % scale 0 is the no-effect control and ±100 the full control effect.

SMILES | Pf growth 48h | Pf growth 96h | Marburg entry inh | Lassa entry inh | HCMV inh | HCV inhibitor
CC(=O)N1CCc2c(sc(NC(=O)CSc3ccccc3)c2-c2nc3ccccc3s2)C1 | nt | nt | nt | -18%[46.1 µM] | -97* | nt
O=C(N/N=C/c1cc([N+](=O)[O-])ccc1O)C1CCCCC1 | ? | ? | ? | ? | -66* | 12%
CC(Cl)=CCn1c(NCCc2ccccc2)nc2c1c(=O)n(C)c(=O)n2C | nt | nt | nt | nt | -87* | nt
S=C(NCCSCc1ccccc1Cl)Nc1ccccc1 | ? | ? | ? | ? | -22 | ?
O=C(NCC1CC1)c1ccc2sc([C@H]3C[C@H](O)[C@@H](CO)O3)nc2c1 | nt | nt | nt | nt | -102* | nt
COC(=O)CC1OC1[C@H](C)[C@@H](OC)C(C)C (some centres not stated) | nt | nt | -15%[14.2 µM] | ? | nt | nt
CC(=O)Nc1cccc(-c2cn3ccccc3n2)c1 | 82% | 13µM* | -22%[46.1 µM] | 4% | 81 | 1%
Cc1c2cnn(CC(=O)N3CCN(c4ccccc4)CC3)c(=O)c2c(C)n1Cc1ccc(F)cc1 | nt | nt | -3%[46.1 µM] | -5%[46.1 µM] | -9 | nt
Cc1ccc(NC(=O)c2cc(S(=O)(=O)N3CCCCC3)ccc2N2CCOCC2)c(C)c1 | nt | nt | nt | nt | -16 | nt
COC(=O)C1=CN(Cc2ccc(OC)c(OC)c2)C=C(C(=O)OC)C1c1cccc(F)c1 | 9.3µM* | 10µM* | nt | nt | -2 | ?
C[C@H](CO)N1C[C@H](C)[C@H](CN(C)C(=O)Nc2cccc(F)c2)Oc2cc(Br)ccc2S1(=O)=O | nt | nt | nt | nt | -26 | nt
Cc1cccc(N2C(=O)CC(Sc3nccc(C)n3)C2=O)c1 (configuration not stated) | 0% | 3% | 11% | -4% | -98* | -11%
Cc1cc(C(C)(C)C)c(O)c(C)c1CC1=NCCN1 | ? | ? | 16µM* | -33% | -11 | -16%
CN1CCN(CC(O)(c2ccc(Cl)cc2)c2ccc(Cl)cc2)CC1 | 9.3µM* | 15µM* | ? | -13% | ? | 3.2µM*
COc1ccc(Nc2nc(Nc3ccc(OC)cc3)nc(-n3[nH]c(=O)c(C)c3C)n2)cc1 | 2.6µM* | nt | ? | -16% | 13 | 10µM*
NC(=O)NC(=O)CC1S/C(=N/N=C/c2ccccc2)NC1=O (configuration not stated) | -34%[1.15 µM] | ? | 0%[46.1 µM] | 10%[46.1 µM] | 2 | 9%
COc1cccc(NC(=O)CN(CCc2ccccc2)S(=O)(=O)c2ccc(Cl)cc2)c1 | nt | nt | nt | -22%[46.1 µM] | 3 | nt
O=C(CSc1nc(-c2ccc(F)cc2)[nH]c1-c1ccccc1)NCC1CCCO1 (configuration not stated) | nt | nt | -20%[46.1 µM] | -4%[46.1 µM] | -6 | nt
Cc1cccc(-c2cc3c(nn2)-c2ccccc2C3=O)c1 | 1.3µM* | nt | ? | ? | 91 | -11%
CCOCC(=O)Nc1c(C(=O)Nc2ccc3c(c2)OCCO3)oc2ccccc12 | 147% | 138% | ? | ? | -96* | ?
O=C(O)C(Cc1ccccc1)N1C(=O)C=CC1=O (configuration not stated) | nt | nt | nt | nt | 17 | nt
CCc1ccccc1N(CC)C(=O)Cn1nc(Cc2ccncc2)c2ccccc2c1=O | nt | nt | ? | -6%[46.1 µM] | -72* | nt
COc1cccc(NC(=O)CSc2nnc(NC(=O)NC3CCCCC3)s2)c1 | nt | nt | nt | ? | 164 | nt
O=C1c2ccccc2CCC12N=NCC2c1ccc(Br)cc1 (configuration not stated) | nt | 2.3µM* | 8% | 9% | -18 | 3%
CC(=O)c1cnc(Nc2nc(C)c3cc(C)c(C)cc3n2)nc1C | 2% | 13µM* | 4% | -14% | -16 | -4%
SMILES | Pf growth 48h | Pf growth 96h | Marburg entry inh | Lassa entry inh | HCMV inh | HCV inhibitor
CN(C)CCN(C)c1cc2c(c3c1ccn3C)C1CCC2O1 (configuration not stated) | nt | nt | nt | nt | 0 | nt
Cc1cc(C)cc(NC(=O)CSc2ccc(-c3cccs3)nn2)c1 | -16% | ? | 7.1µM* | ? | ? | ?
Nc1c(Cl)ncnc1N/N=C/c1ccc2ccccc2n1 | ? | 3.7µM* | 16µM* | ? | -98* | 4µM*
CC(=O)c1ccc2c(c1)OCO2 | -4% | -4% | 12% | -1% | 19 | -14%
O=C(NCCOC(=O)c1ccc(C(=O)OCCNC(=O)c2cccnc2)s1)c1cccnc1 | -3% | 20% | -5% | 0% | -5 | 22µM*
CCc1nn(CC(=O)NCCCN(CC)Cc2ccccc2)c(=O)c2cc3sccc3n12 | nt | 3% | ? | -1% | -30 | -10%
CCCCN1C=C(C(=O)OC)C(c2ccccc2C(F)(F)F)C(C(=O)OC)=C1 | nt | 0.52µM* | 3%[46.1 µM] | -11% | -11 | 1%
Cc1ccc2c(c1)cc1c(=O)n(CC(=O)NCCN3CCCC3)nc(C)n12 | 24% | 9.3µM* | nt | nt | nt | -8%
COc1ccc(/C=C2/C(=O)N(CC3CCCO3)C(=S)N2C)c(OC)c1 (configuration not stated) | 7% | 0%[5.75 µM] | -1% | ? | -19 | -10%
Cc1cc(C)cc(-n2c(SCC(N)=O)nc3c([nH]c4ccccc43)c2=O)c1 | nt | nt | nt | ? | -71* | nt
CCC(C)Sc1ccc(-c2nc3cc(C)ccn3c2NC2CCCCC2)cc1 (configuration not stated) | nt | nt | nt | nt | -102*! | ?
COc1ccc(S(=O)(=O)N2CCOCC2)cc1C(=O)Nc1ccc2c(c1)OCO2 | -11% | -28% | -2% | -18% | 4 | nt
O=C(CCN1C(=O)COc2ccccc21)NCCN1CCOCC1 | 3% | -7% | 4% | 0% | 4 | 1%
O=C(CSc1nc2c([nH]c3ccccc32)c(=O)n1-c1ccc(Cl)cc1)NCC1CCCO1 (configuration not stated) | nt | nt | nt | 3%[46.1 µM] | -18 | nt
CCOC(=O)C1=C(C)NC(C)=C(C(=O)OCC)C1c1c(F)c(F)c(F)c(F)c1F | nt | nt | ? | 16µM* | nt | nt
COC1CCCC(c2nc(N)nc(SC)c2C#N)C1 (configuration not stated) | nt | nt | 4% | nt | nt | nt
COc1cc(-c2cc(C(=O)Nc3ccc(O)cc3)c3ccccc3n2)cc(OC)c1OC | ? | ? | nt | nt | -1 | ?
CCCCCCN(C(=O)CCCCCN1C(=O)NC(c2cccc([N+](=O)[O-])c2)C(C(=O)OCc2ccccc2)=C1C)C(C(=O)NCCCC)c1ccc(OCC(=O)OC)c(C(=O)OC)c1 (configuration not stated) | ? | 5.2µM* | nt | nt | -74* | nt
CC(C)(C)N1C(=O)c2ccccc2NC(=O)N1Cc1ccc(Br)cc1 | nt | 8.3µM* | ? | -8% | -65* | -1%
Cc1ccc(C)c(OCCn2cc(C(=O)c3ccco3)c3ccccc32)c1 | nt | nt | 13%[46.1 µM] | ? | 0 | nt
